Source: PubChem (several laboratories)
A selection: hits, their analogues and other compounds. The true share with any hit is near 4.8%.
Mdm2 MdmX PPI = inhibitors of human Mdm2/MdmX interaction | O15151+Q00987 | SaOS-2 split-luciferase Mdm2/MdmX complementation, luminescence | inhibition, % at 8 µM | 330,000 compounds, 3% hits;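 active = inhibition of at least 50% at 8 µM in the primary screen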
Target sequence (O15151 whole entry, looked up): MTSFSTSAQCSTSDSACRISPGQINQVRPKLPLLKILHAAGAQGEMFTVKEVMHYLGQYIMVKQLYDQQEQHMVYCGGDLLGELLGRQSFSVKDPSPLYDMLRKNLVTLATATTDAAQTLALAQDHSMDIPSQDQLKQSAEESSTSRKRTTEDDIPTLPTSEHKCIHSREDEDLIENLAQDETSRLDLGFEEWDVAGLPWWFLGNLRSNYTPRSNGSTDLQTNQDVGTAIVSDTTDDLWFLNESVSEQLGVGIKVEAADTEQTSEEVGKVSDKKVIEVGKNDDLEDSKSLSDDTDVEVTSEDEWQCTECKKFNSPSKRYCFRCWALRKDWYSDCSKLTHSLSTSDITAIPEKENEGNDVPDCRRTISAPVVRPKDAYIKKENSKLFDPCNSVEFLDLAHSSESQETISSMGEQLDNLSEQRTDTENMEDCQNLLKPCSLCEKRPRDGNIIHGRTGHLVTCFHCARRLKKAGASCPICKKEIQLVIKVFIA
Target sequence (Q00987 whole entry, looked up): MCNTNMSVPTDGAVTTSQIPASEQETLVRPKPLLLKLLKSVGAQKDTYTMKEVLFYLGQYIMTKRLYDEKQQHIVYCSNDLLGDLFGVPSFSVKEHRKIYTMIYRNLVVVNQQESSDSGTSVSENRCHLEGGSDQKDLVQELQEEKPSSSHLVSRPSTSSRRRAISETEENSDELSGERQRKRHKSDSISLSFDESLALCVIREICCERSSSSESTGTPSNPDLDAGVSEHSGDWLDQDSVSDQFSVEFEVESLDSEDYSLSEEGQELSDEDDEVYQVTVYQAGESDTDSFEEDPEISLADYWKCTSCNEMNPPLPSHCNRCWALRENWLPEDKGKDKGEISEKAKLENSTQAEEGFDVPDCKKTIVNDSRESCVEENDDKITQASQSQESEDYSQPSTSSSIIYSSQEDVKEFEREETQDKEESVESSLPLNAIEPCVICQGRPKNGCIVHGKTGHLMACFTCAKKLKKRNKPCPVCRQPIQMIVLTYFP
Calb FLC = C. albicans growth modulation with fluconazole. growth inhibition, % (no concentration beside the values). AID 1979. C. albicans CaCi-2 (fluconazole-resistant clinical isolate) + fluconazole, Alamar Blue growth, 48 h. 300,000 compounds, 0.57% hits;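 active = growth inhibition above about 58% in most replicates, limit read from the data, passing the limit was not always enough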;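 note: all wells also contain fluconazole at 8 µg/ml as a sub-toxic cotreatment; 0% = median of DMSO wells and 100% = median of geldanamycin control wells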
Beta cell apopt = beta cell apoptosis inhibition. INS-1E cytokine-induced death, ATP luminescence, 48 h; percent of positive-control rescue, neutral wells zero. protection from apoptosis, % (concentration not given with the values). 300,000 compounds, 0.8% hits;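 active = Every replicate reaches about 75%, or at least half do and their mean reaches it too, limit read from the data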;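 note: 0% = cytokine-treated negative control wells and 100% = positive control rescue; higher means more ATP so stronger rescue from cytokine killing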
CSC inhib = cancer stem cell inhibition. cancer stem cell-like cells viability, luminescence. inhibition, % at 7.5 µM. 300,000 compounds, 1.1% hits; in the data active = inhibition above about 75%; tested in HMLE shEcad cells
MPTP block = permeability transition pore inhibition; isolated mouse mitochondria, Ca2+ swelling absorbance, 30 min; inhibition, % at 10 µM; 360,000 compounds, 1.4% hits;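 active = inhibition of 50% or more, scaled per plate between neutral and stimulator controls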;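 note: 0% = DMSO wells given calcium and 100% = 1 mM EGTA wells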
Mdm2 MdmX conf = confirmation of human Mdm2/MdmX interaction inhibitors; Mdm2-MdmX binding, luminescent assay; AID 489028; inhibition, % at 8 µM; 10,000 compounds, 55% hits; shares compounds with Mdm2 MdmX PPI; in the data active = inhibition above about 40%
Full FLuc ctr = counter-screen for Mdm2/MdmX inhibitors: full-length luciferase. shares compounds with Mdm2 MdmX PPI. SaOS-2 full-length luciferase counterscreen, luminescence. inhibition, % at 8 µM. 6,200 compounds, 77% hits;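 active = mean inhibition at 8 µM reaching about 37%, which flags the compound as non-specific, limit read from the data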;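 note: p53-null SaOS-2 cells with luciferase driven by a doxycycline-inducible promoter; compound on cells about two nights before reading with doxycycline added after day one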
Active calls of the source: *; . = no result shown.

SMILES	Mdm2 MdmX PPI	Calb FLC	Beta cell apopt	CSC inhib	MPTP block	Mdm2 MdmX conf	Full FLuc ctr
CC(=O)N1Cc2cnnn2-c2ccccc2C1C#N (configuration not stated)	.	.	.	.	4.2	.	.
COc1cc(/C=C2\C(=O)NC(=O)N(c3ccccc3)C2=O)cc(OC)c1OC	33.2	-3.4	-10.7	-2.1	-5.3	.	.
C=C1C(=O)O[C@@H]2C[C@@H](C)[C@H]3C=CC(=O)[C@]3(O)C[C@@H]12	57.7*	26.4	1.5	3.2	-0.2	-7.5	.
NCCc1ccc(OCc2ccccc2)c(OCc2ccccc2)c1	92.4*	.	8.7	106.2*	8.5	24.1	.
CCCCCn1c(=O)c(C(=O)Nc2ccccn2)c(O)c2ccccc21	53.9*	-1.2	.	19.6	4.9	19.2	.
CC[C@H](C)[C@@H]1O[C@@]2(C=CC1C)CC1C[C@@H](CC=C(C)C(O[C@H]3CC(OC)C(O[C@H]4CC(OC)C(O)C(C)O4)C(C)O3)C(C)C=CC=C3CO[C@@H]4C(O)C(C)=C[C@@H](C(=O)O1)[C@]34O)O2 (some centres not stated)	84.7*	.	17.1	102.8*	.	14.9	.
Nc1ccc2ccc3cccc[n+]3c2c1	10.0	-0.2	23.0	9.0	0.4	.	.
COc1ccc(-n2nnnc2C(c2cccs2)N2CCC(n3c(=O)[nH]c4ccccc43)CC2)cc1 (configuration not stated)	.	.	.	.	0.7	.	.
Clc1ccc(Cn2ccnc2)cn1	16.6	7.8	-1.3	0.1	-0.3	.	.
CCOC(=O)[C@]12Cc3c(cc(OC)c(OC)c3OC)[C@H]1N(CCC(=O)OC)C(=O)c1ccccc12	.	.	.	.	-0.7	.	.
Cc1cccc(-n2c(/C=C/c3ccc([N+](=O)[O-])o3)nc3ccccc3c2=O)c1	93.8*	-2.2	-13.2	88.6*	1.2	57.2*	41.8*
O=C(Nc1cccc(C(F)(F)F)c1)c1cccn(Cc2ccc3c(c2)OC(F)(F)O3)c1=O	1.1	3.2	-6.3	47.1	15.9	.	.
O=C(CSC1c2ccccc2-c2ccccc21)N/N=C/c1ccccc1O	82.4*	19.0	86.8*	83.2*	15.3	75.8*	27.7
O=c1[nH]c2ccccc2n1C1CCN(C(c2cccs2)c2nnnn2-c2ccc3c(c2)OCCO3)CC1 (configuration not stated)	.	.	.	.	-2.8	.	.
CSCCC(c1nnnn1C(C)(C)C)N1CCC2(CC1)C(=O)NCN2c1ccccc1 (configuration not stated)	.	.	.	.	0.2	.	.
CCc1nn2c(=O)c(F)c(N3CCNCC3)nc2s1	.	.	.	.	-2.6	.	.
CN(C)c1ccc(-[n+]2c(-c3ccccc3)cc(-c3ccccc3)cc2-c2ccccc2)cc1	89.2*	90.4*	.	.	1.7	94.7*	23.3
O=c1[nH]c(=O)n(CCC2=CCCCC2)c(O)c1/C=N/Nc1ccccc1	9.1	-25.2	0.4	97.4*	3.4	.	.
CCC(C)C(=O)N[C@@H](c1ccccc1)[C@@H](O)C(=O)O[C@H]1C[C@@]2(O)[C@@H](OC(=O)c3ccccc3)C3[C@](C)(C(=O)[C@H](OC(C)=O)C(=C1C)C2(C)C)[C@@H](O)C[C@H]1OC[C@@]31OC(C)=O (some centres not stated)	62.4*	2.2	14.9	53.3	-2.1	66.1*	39.2*
CC/C=C/CC(=O)N[C@@H](c1ccccc1)[C@@H](O)C(=O)O[C@H]1C[C@@]2(O)[C@@H](OC(=O)c3ccccc3)C3[C@](C)(C(=O)[C@H](OC(C)=O)C(=C1C)C2(C)C)[C@@H](O)C[C@H]1OC[C@@]31OC(C)=O (some centres not stated)	69.2*	2.6	.	63.5	-1.9	67.2*	47.6*
CC(=O)c1ccc(-c2ccccc2)cc1	-51.2	-29.6	1.8	-24.7	0.6	.	.
CC(=O)OC1C(O)C2=C3C4(C)C1C(C)(C)C(=O)CC4C3(O)C(OC(C)=O)C1(CC1C)C2=O (configuration not stated)	.	.	.	.	-0.9	.	.
C=C1C(O)[C@@H]2O[C@]3(CC[C@H](/C=C/C(C)[C@@H]4CC(C)=CC5(O[C@H](C[C@@](C)(O)C(=O)O)CCC5O)O4)O3)CC[C@H]2O[C@@H]1C(O)CC(C)[C@H]1OC2(CCCCO2)CCC1C (some centres not stated)	98.0*	.	84.6*	.	.	99.9*	0.4
